Screening data (PubChem)
tim10-1 inh: inhibits growth of tim10-1 mutant yeast; S. cerevisiae tim10-1 ts strain growth, BacTiter-Glo, 24 h; inhibition, % at 20 µM; hit rate 2.2% among 330,000; AID 463190;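 active means inhibition of at least 40%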;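 further: mutant grown at 25 °C; 0% = DMSO wells with yeast and 100% = wells holding no yeast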
NALP1 yeast inh: blocks the NALP1 inflammasome reconstituted in yeast; S. cerevisiae NALP1/ASC/caspase-1 growth, X-gal OD620, 72 h; inhibition, % at 10 µM; hit rate 0.61% among 280,000; in the data active means inhibition mostly above about 24%, no sharp cut-off; inactive means mostly below about 32%
TIM10 inh: inhibits growth of TIM10 yeast strain; AID 463195; hit rate 1.4% among 330,000; inhibition, % at 10 µM; S. cerevisiae TIM10 strain growth, BacTiter-Glo luminescence, 24 h;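 active means inhibition of 40% or more at the single tested concentration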;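 further: wild-type TIM10 isogenic control strain grown at permissive 25 °C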
PfHsp90 yeast 2: reduces growth (ATP signal) of yeast expressing P. falciparum Hsp90; S. cerevisiae expressing PfHsp90, BacTiter-Glo ATP, 48 h; yeast lacking PDR1 and PDR3 efflux regulators; inhibition, % at 9.4 µM; hit rate 0.32% among 310,000; AID 504621;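 active means every replicate shows inhibition above about 80%, whatever the replicate mean, limit read from the data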;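 further: 0% = DMSO neutral controls and 100% = 20 µM radicicol positive controls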
tim23-1 inh: growth inhibitors of tim23-1 mutant yeast. inhibition, % at 20 µM. S. cerevisiae tim23-1 growth, BacTiter-Glo luminescence, 24 h. hit rate 1.3% among 330,000;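 active means growth inhibition of the mutant yeast at or above 50%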;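 further: temperature-sensitive mutant grown at 25 °C; plate controls were DMSO-treated mutant yeast for no effect and medium wells lacking yeast for full effect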
NLRP3 yeast inh: inhibitors of NALP3 inflammasome in yeast; Yeast reconstituted NLRP3/ASC/caspase-1, beta-gal luminescence, 24 h; inhibition, % at 10 µM; hit rate 0.39% among 330,000;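 active means inhibition of 50% or more; inactive means inhibition below 50%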;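 further: plate controls were induced DMSO wells for no effect and uninduced yeast grown without galactose for full effect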
tim10-1 conf: confirmation of tim10-1 mutant yeast growth inhibitors; S. cerevisiae tim10-1 ts strain growth, BacTiter-Glo, 24 h; hit rate 56% among 7,400; AID 463213; shares compounds with tim10-1 inh; inhibition, % at 20 µM;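 active means inhibition of yeast growth at or above a set limit in either of two repeat tests at 20 µM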;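 further: tim10-1 mutant grown at permissive 25 °C to find synthetic lethal compounds; 0% = DMSO yeast wells and 100% = medium wells without yeast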
Numbers without * were called inactive; · = not tested or not shown. The list is not random: actives were taken first. Their share in the collection is about 4.1%.

SMILES	tim10-1 inh	NALP1 yeast inh	TIM10 inh	PfHsp90 yeast 2	tim23-1 inh	NLRP3 yeast inh	tim10-1 conf
CCOC(=O)c1ccccc1NC(=O)Cc1ccc(OC)c(S(=O)(=O)N2CCOCC2)c1	1.4	·	2.1	·	18.0	4.0	·
COc1ccc(/C=C/C(=O)c2ccccc2)c(OC)c1	43.6*	-0.3	22.4	4.6	20.0	9.0	25.4
COc1ccccc1C1CCN(C(=O)c2ccc(C(C)(C)C)cc2)CC1	40.8*	8.1	27.5	19.6	42.3	-6.4	33.3*
CN(C)CCCNS(=O)(=O)c1ccc(NC2CCCCCC2)c([N+](=O)[O-])c1	-2.9	10.3	-2.0	-5.5	-0.8	22.1	·
Cc1cc(C(F)(F)F)n2nc(-c3cnn(C)c3C(F)(F)F)c(Br)c2n1	40.8*	9.1	23.3	11.2	43.2	11.5	30.1
CC(=O)c1ccc(S(=O)(=O)N(C)CC(=O)Nc2ccc(C)cc2)cc1	-16.0	·	-13.1	-18.2	-6.3	18.0	·
S=c1[nH]nc(-c2ccco2)n1/N=C/C=C/c1ccccc1	40.6*	-3.9	37.2	4.6	36.2	1.2	30.5*
N/C(=N\OC(=O)c1cccnc1)c1ccccc1Cl	5.9	-3.5	20.1	0.0	12.6	10.5	·
CC(=O)c1c(C(C)=O)c(C)n(NC(=O)c2ccccc2O)c1C	4.4	5.4	-7.8	-2.7	5.8	-5.0	·
Cc1ccccc1Cc1c(C)nc2c(C(=O)N3CCN(Cc4ccc5c(c4)OCO5)CC3)cnn2c1C	22.5	·	23.4	-7.1	30.5	10.6	·
O=C(CCC(=O)Nc1ccccc1Cl)NNC(=O)NC1CCCCC1	-6.8	5.8	1.6	10.0	-4.6	4.0	·
CC(C)(C)C(=O)Nc1ccccc1C(=O)Nc1cc(Cl)ccc1Cl	43.3*	-4.2	38.8	-36.9	41.0	-43.3	36.1*
Nc1ccccc1Nc1cc(-c2cccc(Cl)c2)nn1-c1ccccc1	40.4*	21.5	25.7	-7.5	38.3	31.0	34.1*
N#CCOC(=O)c1cc(S(=O)(=O)N2CCCCC2)ccc1N1CCOCC1	2.8	·	-5.9	13.3	2.4	13.5	·
COc1ccc(-c2cc(C(=O)Nc3ccccc3N3CCOCC3)c3ccccc3n2)cc1OC	42.0*	-13.1	30.4	-20.3	14.2	-1.2	25.4
N#CCCN1CCCc2cc(N=Nc3ccc(C(F)(F)F)cc3)ccc21	41.2*	17.0	25.5	10.3	22.2	25.0	34.1*
Brc1ccc(C2Nc3cccc4cccc(c34)N2)o1	41.6*	-5.5	32.4	13.7	46.1	29.7	29.3*
Cc1cc(N2CCCCC2)nc(SCC(=O)c2ccccc2)n1	47.4*	3.2	14.9	·	34.6	16.0	33.3*
N/C(=N\OC(=O)Cc1ccccc1)c1ccc(Br)cc1	37.4	16.8	25.2	-39.8	21.1	11.5	·
Cc1cccc(-c2nnc(SCC#N)n2-c2ccccc2)c1	24.7	24.8	4.8	3.2	11.5	3.7	·
C=C1CCC[C@]2(C)C[C@H]3OC(=O)C(CN4CCOCC4)[C@H]3C[C@@H]12 (some centres undefined)	50.9*	-26.7	23.7	-15.6	35.9	-15.8	45.5*
O=C(NCCc1ccccc1F)C1CCC(=O)N(CCCN2CCCC2=O)C1 (centres undefined)	-4.2	6.9	-10.1	-3.7	-6.0	10.0	·
Cc1nn(Cc2c(F)c(F)c(F)c(F)c2F)c(C)c1NC(=O)c1ccc(COc2ccccc2Cl)o1	46.4*	6.8	38.5	·	29.9	0.7	31.6*
COc1cccc(NC(=O)Cc2nnc(SCC(=O)NC3CCCCC3)n2C)c1	10.8	16.4	-0.5	-8.4	16.0	-4.8	·
O=C(CC(C(=O)N1CCc2ccccc21)n1ccnc1)N1CCc2ccccc2C1 (centres undefined)	40.0*	-5.6	17.4	·	20.1	17.6	35.2*
SMILES	tim10-1 inh	NALP1 yeast inh	TIM10 inh	PfHsp90 yeast 2	tim23-1 inh	NLRP3 yeast inh	tim10-1 conf
Cc1onc(-c2ccccc2Cl)c1C(=O)c1ccccc1	-5.2	16.3	6.0	10.6	15.0	20.1	·
O=C1C(=NO)C(c2ccccc2)Oc2ccccc21 (centres undefined)	·	·	·	-25.6	·	·	·
O=C1N/C(=C/c2ccc(Br)s2)C(=O)N1c1ccccc1	45.6*	2.5	-6.9	-5.1	11.5	5.5	30.0
COc1cccc(C2C3=C(CC(C)(C)CC3=O)Nc3cc4c(cc32)OCO4)c1 (centres undefined)	44.2*	-20.1	-13.9	23.7	27.9	-2.8	11.3
CCOC(=O)c1c(OCC)[nH]c2c1cc(O)c1ccccc12	43.3*	3.2	36.8	-4.1	40.7	-1.5	41.0*
Cc1c(C(=O)N2CCCCC2C)sc2nc3n(c(=O)c12)CCC3 (centres undefined)	14.7	13.0	11.1	-11.7	12.4	-0.5	·
O=S(=O)(Nc1cc(Cl)ccn1)c1ccc(Cl)cc1	42.0*	-8.5	2.9	-11.5	36.4	-3.2	23.2
CC(=O)/C(=N\Nc1ccccc1)Sc1cccc2cccnc12	15.2	19.0	13.2	6.7	26.6	2.0	·
COc1ccc2c(ccc[n+]2CC(=O)c2ccccc2)c1	15.0	15.7	1.0	22.7	-5.7	9.6	·
O=C(Nc1nc2c(F)c(F)c(F)cc2s1)c1ccco1	10.0	8.3	22.0	9.9	16.2	18.1	·
Cc1nn(-c2nnc(NCc3ccccc3)nn2)c(C)c1Br	48.7*	22.6	12.6	-18.8	34.6	29.4	27.9
CCCCCCNC(=O)c1cn(CC)c2cc(N3CCN(C)CC3)c(F)cc2c1=O	16.8	-1.1	4.5	-7.7	19.7	6.3	·
CCOC(=O)CN1C(=O)N(CC(=O)OCC)C(c2ccccc2)(c2ccccc2)C1=O	10.7	13.6	2.2	5.3	27.0	17.9	·
CSCCC(NC(=O)c1ccccc1)C(=O)N1CC=C(c2ccccc2)CC1 (centres undefined)	14.2	22.0	0.4	-8.7	20.2	19.8	·
COc1cc(OC)cc(C(=O)Nc2ccc(-n3cnnn3)c(C)c2)c1	6.8	4.5	6.4	·	4.9	-8.7	·
COc1ccc(CC(=O)OCC(=O)Nc2ncc(Cl)c(C)c2Cl)cc1	43.1*	·	8.1	·	40.0	13.9	30.4*
Cc1cc(C)n(CCc2nc(-c3cc4ccccc4o3)cs2)n1	42.7*	7.6	23.1	7.7	42.9	17.6	29.6
COC(=O)c1ccccc1C(=O)N(Cc1cccnc1)CC1CCCN(C2CCCCC2)C1 (centres undefined)	-7.8	15.2	0.9	-15.1	-6.1	7.2	·
COc1ccc(NS(=O)(=O)c2cc(-c3cnc(C4CC4)o3)ccc2C)cc1	44.5*	25.5	-1.3	11.1	37.8	0.5	-7.5
O=c1ccn(Cc2ccccc2)c(SCc2ccccc2)n1	·	·	·	-12.8	·	·	·
COC(=O)C1=C(C)N(c2cccc(C)c2)C(=O)/C1=C\c1cccs1	9.2	6.9	9.4	9.0	34.5	22.2	·
Nc1ncnc(Nc2cccc(C(F)(F)F)c2)n1	7.7	9.2	-6.2	42.3	-3.5	16.4	·
